Screens: PubChem BioAssay, National Center for Advancing Translational Sciences (NCATS)
Rows were chosen to be rich in hits. Some 2.3% of all compounds tested hit in one or more screens of this group.
FUS suppressor – suppressors of FUS proteinopathy in yeast; S. cerevisiae FUS-expressing, growth rescue, OD600, 24 h; Potency, µM (highest dose often 76.6 µM), usual class: activators; actives 0.24% (n = 390,000); AID 1347120;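 note: potency is the fitted concentration of half-maximal effect; plate controls were DMSO vehicle for no effect and reference control for full effect; nearly all actives have a fitted effect of over 55% in size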
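Yeast FUS proteinopathy model; galactose-induced FUS (2%), starting OD 0.005. Cpds in dilution series, 24hr, 30C, 99% humidity. Abs 600 nm growth. Pos ctrl CP55940 (top 92uM final); neg ctrl DMSO.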
Abeta yeast res – compounds reversing amyloid beta toxicity in yeast; AID 1347071; yeast expressing A-beta42, growth rescue, OD600, 48 h; response scale: 0% DMSO, 100% iron-clioquinol control; actives 0.063% (n = 410,000); Potency, µM (doses to about 46.1 µM), most hits filed as activators; note: potency is the fitted concentration of half-maximal effect; nearly all actives have a fitted effect of over 55% in size
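Yeast growth medium received pinned compounds, then yeast cells expressing toxic A-beta were added; plates incubated at 30 C for 48 hr. Growth read as absorbance at 600 nm, normalized to DMSO and equimolar FeCl3 plus clioquinol controls.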
TDP43 rescue – inhibitors of TDP-43 toxicity in yeast; actives 1.8% (n = 410,000); Potency, µM (top dose mostly 46.1 µM), without a hit: at the highest dose growth rescue (activation), most hits filed as activators; TDP-43 expressing yeast growth rescue, BacTiter-Glo, 24 h; note: potency is the fitted concentration of half-maximal effect; % of control where 0% means no effect; nearly all actives have a fitted effect of over 50% in size
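Growth rescue of TDP-43-toxic yeast measured as ATP luminescence (BacTiter-Glo). Cells grown to mid-log in raffinose, induced in galactose at OD600=0.02, exposed to compound 24 hr at 30 deg C.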
aSyn rescue – rescues yeast growth from alpha-synuclein toxicity; Yeast expressing alpha-synuclein, growth rescue, BacTiter-Glo, 24 h; Potency, µM (series often up to 46.1 µM), for the others: at the highest dose growth rescue (activation), usual class: activators; actives 0.14% (n = 370,000); AID 652106; note: potency is the fitted concentration of half-maximal effect; % of control where 0% means no effect; nearly all actives have a fitted effect of over 65% in size
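Rescue of yeast growth: cells expressing toxic alpha-synuclein, induced in galactose at OD600 0.02, incubated with compound 24 h at 30 C. ATP luminescence quantified growth; inhibitors of toxicity appear as activators.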
Akt phos inh – inhibitors of Akt phosphorylation; Neuro2A IGF-stimulated pAkt S473 HTRF, 20 min; active compounds read low; activity change, % for hits at 50 µM; actives 0.32% (n = 360,000); AID 651550; in the data active = activity change below about -80%; inconclusive = mostly about -51% to -80%; note: % is set by controls: 0 for no effect and ±100 for the full control effect
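Single-point screen (50 µM final compound) in Neuro2A cells stimulated 20 min with 6 nM IGF at 37 deg C. After lysis, Ser473-phosphorylated Akt read by HTRF (ex 330 nm, em 615/665 nm) as the 665/615 ratio.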
Numbers without * were called inactive; i = inactive; ? = inconclusive; / = not tested or not shown; [ ] = remark or other dose. Unless noted, calls come from the whole dose curve; as a rule, active = well fitted curve in the direction sought with a large enough effect; inconclusive = small, poorly fitted or top-dose-only effect, or another doubt; inactive = no such curve, though single readings can be large; an effect the other way counts as inactive or inconclusive.

SMILES | FUS suppressor | Abeta yeast res | TDP43 rescue | aSyn rescue | Akt phos inh
CN(/N=C/c1ccccc1Cl)c1ncc(Cl)cc1C(F)(F)F | i | i | 0.0% | -9.4% | i
CCCOC(=O)c1c(N)sc(C(=O)OCC)c1C | i | i | 7.94µM* | 3.6% | i
COc1cc(NC(=O)Cn2ccn(-c3cc(C)cc(C)c3)c(=O)c2=O)cc(OC)c1 | i | i | 7.3% | / | /
Cc1ccc(NC(=O)COc2ccccc2C#N)cc1S(=O)(=O)N1CCCCCC1 | i | i | 28.2µM* | -0.1%[1.84 µM] | i
CCOc1cc(C)c(S(=O)(=O)N2CCCCC2)cc1C | i | ? | ? | 15.8µM* | i
CC(=O)Nc1nc(-c2cccs2)cs1 | i | i | 16.0% | -0.1% | i
Cc1cccc(NCc2nc3ccccc3n2Cc2ccccc2)c1 | i | ? | 15.8µM* | 0.0% | i
COc1cccc(CCNc2ncnc3c2nnn3C)c1 | i | i | 29.8% | / | /
CC(=O)c1ccc(Nc2nc(C)cc(C)n2)cc1 | i | i | 10.5% | -1.8% | i
O=C(c1c[nH]c(C(=O)N2CCN(c3ccccc3F)CC2)c1)c1cccc(Cl)c1Cl | i | 3.16µM* | 25.1µM* | ? | i
Cc1nnc(SCc2nc(N)nc(Nc3ccccc3)n2)s1 | i | i | -3.6% | -0.7% | i
COc1cccc(N2CCN(c3ncc4c(n3)CCN(Cc3ccc(Br)cc3)C4)CC2)c1 | i | i | 6.1% | / | /
O=C(CCC1COc2ccccc2O1)N1CCCC1 (configuration not stated) | i | i[9.22 µM] | -13.0% | -6.3% | -100.3%*
COc1cccc(C(C)(O)c2nc(-c3cccc(C(C)C)c3)cs2)c1 (configuration not stated) | ? | i | 17.8µM* | -17.7% | i
O=S(=O)(c1cccc(F)c1)N1CCN(c2nc(-c3cccs3)nc3ccccc23)CC1 | / | / | / | 1.1% | /
O=C(Nc1ccc(N2CCCCC2)cc1)c1ccc(F)cc1F | i | i | 0.8% | -6.7% | i
CC(C)N(Cc1nnc(-c2ccccc2Cl)o1)C(=O)COc1cccc(Cl)c1 | i | i | 3.6% | 0.3% | i
COc1cccc(NC(=O)C(Cc2ccccc2)n2cccc2)c1 (configuration not stated) | i | i | 12.6µM* | 8.1% | i
Clc1cccc(-n2ncc3c(NC4CCCCCC4)ncnc32)c1 | i | i | 35.5µM* | / | /
CC(C)c1cc(C(=O)NC(C)c2ccccc2)no1 (configuration not stated) | i | i | 20.8% | / | /
O=C(NCc1ccc2c(c1)OCO2)C12CN(Cc3ccccc3)CC1C(c1cccc([N+](=O)[O-])c1)=NO2 (configuration not stated) | 28.2µM* | i | -13.2% | -4.0% | i
CN(C)c1ccc(NC(=O)CSC2=Nc3ccccc3C3=NC(CCC(=O)NCc4cccs4)C(=O)N23)cc1 (configuration not stated) | i | i | 0.0% | / | /
O=C(Nc1ccsc1C(=O)NC1CC1)c1ccccc1 | i | i | 12.6µM* | -11.5% | i
C=Cc1ccc(CC2(C)C(=O)Nc3c(Cl)cccc32)cc1 (configuration not stated) | i | i | -37.4% | 10µM* | i
COc1cc(C(=O)Nc2cccc(-c3nc4cc(C)ccc4o3)c2C)cc(OC)c1OC | i | i | -6.2% | -1.2% | -104.9%*
SMILES | FUS suppressor | Abeta yeast res | TDP43 rescue | aSyn rescue | Akt phos inh
CCO[C@@H]1OC(C(=O)Nc2ccccc2)=C[C@H](c2ccc(C(F)(F)F)cc2)[C@H]1CCCO | ? | ? | 12.6µM* | 0.1% | i
COc1ccc(Br)cc1CNC(=O)c1cc(=O)[nH]c2ccc(S(=O)(=O)N3CCCCC3)cc12 | i | i | 19.0% | / | /
Cc1cc(C)nc(Sc2ccc([N+](=O)[O-])cc2[N+](=O)[O-])n1 | / | i | -2.8% | -4.6% | i
COc1ccc(CC(=O)OCC(=O)NC(=O)NC23CC4CC(CC(C4)C2)C3)cc1 | i | ? | 22.8% | 12.9% | i
CCCCCCCCOc1ccc(C(=O)O)cc1 | i | i | 15.1% | 5.8% | i
Cc1cc(NC(=O)CSc2nnc(-c3ccc4c(c3)OCCO4)o2)no1 | i | ? | 6.8% | -0.5% | -80.5%*
Cc1cc(C)n(-c2nc3ccccc3c(=O)n2OCc2ccc(Cl)cc2)n1 | i | i | 11.2µM* | -3.5% | i
OCc1cn(-c2ccccc2)nc1-c1cc2ccccc2o1 | i | i | 15.8µM* | 7.5% | i
